This is a sample that favours compounds with a hit; in the whole collection about 10% have one here.
BAZ2B inh: inhibitors of human BAZ2B bromodomain; Potency, µM (titrated, usually from 114 µM), actives largely listed as inhibitors; 360,000 compounds, 4.4% hits; AlphaScreen BAZ2B-H3K14Ac peptide displacement; further: nearly all actives have a fitted effect of over 60% in size
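AlphaScreen luminescence quantifies BAZ2B engagement of H3K14Ac peptide; the protein and biotinylated peptide are both at 50 nM final, buffer PBS pH 7.4 with 0.01% Tween-20, all steps at room temperature.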
GLS inhibitor: blocks human kidney-isoform glutaminase activity; 410,000 compounds, 0.21% hits; O94925; GLS enzymatic activity, qHTS titration; Potency, µM (doses to about 45.5 µM), usual class: inhibitors
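Compounds were pin-transferred onto hKGA, after which L-glutamine (1 mM solution) and a detection mix of glutamate oxidase, HRP and Amplex Red were added. Initial and 30 min RT fluorescence reads were collected.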
G9a inh: blocks human histone lysine methyltransferase G9a. 350,000 compounds, 8.8% hits. G9a H3K9 monomethylation, AlphaScreen, 2 h. Potency, µM (highest dose often 102 µM), most hits filed as inhibitors. Q96KQ7; further: nearly all actives have a fitted effect of over 75% in size
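Step 1: enzyme (final 20 nM) with compound, 15 min RT. Step 2: substrate peptide 500 nM and SAM 20 uM, 2 h RT. Step 3: anti-H3K9me1 antibody and AlphaScreen beads, 10 min, then plate read.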
JMJD2A Tudor inh: blocks the human JMJD2A Tudor domain | O75164 | AlphaScreen JMJD2A-Tudor / H3K4me3 peptide binding | Potency, µM (highest dose often 114 µM), most hits filed as inhibitors | 390,000 compounds, 4.4% hits | AID 504339; further: nearly all actives have a fitted effect of over 50% in size
L3MBTL1 block: inhibitors of human L3MBTL1. Potency, µM (doses to about 57.1 µM), usual class: inhibitors. 230,000 compounds, 0.66% hits. AlphaScreen L3MBTL1–H3K9me1 peptide binding. Q9Y468. AID 485360; further: nearly all actives have a fitted effect of over 60% in size
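L3MBTL1 (50 nM) pre-complexed 30 min with biotinylated H3(1-15)K9me1 peptide (75 nM), then compounds added for 30 min at room temperature; AlphaScreen streptavidin donor/nickel chelate acceptor beads (10 ug/mL final) read after 30 min dark incubation.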
HP1b chromo inh: blocks HP1-beta chromodomain binding to methylated histone tails. Potency, µM (doses to about 114 µM), usual class: inhibitors. AlphaScreen HP1-beta / biotin-H3K9me3 peptide binding. AID 540317. 390,000 compounds, 0.56% hits; further: nearly all actives have a fitted effect of over 70% in size
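AlphaScreen: HP1-beta (50 nM) preformed 30 min with biotin-H3(1-18)K9me3 peptide (50 nM) in PBS pH 7.4, 0.01% Tween-20. Compound added for 30 min at RT, then streptavidin donor/nickel chelate acceptor beads (10 ug/mL) for 30 min.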
A number is an active result; i = inactive; ? = inconclusive; nt = no result given; [ ] = remark or other dose. The call rests on the fitted dose curve; in most records, active means well fitted curve in the direction sought with a large enough effect; inconclusive means small, poorly fitted or top-dose-only effect, or another doubt; inactive means no such curve, though single readings can be large; an effect the other way counts as inactive or inconclusive.

SMILES	BAZ2B inh	GLS inhibitor	G9a inh	JMJD2A Tudor inh	L3MBTL1 block	HP1b chromo inh
NC(=O)[C@@H]1CCCN1C(=O)[C@H](Cc1cnc[nH]1)NC(=O)[C@@H]1CCC(=O)N1	nt	i	i	nt	nt	nt
COc1ccc(N2CCN(C(CNS(=O)(=O)c3ccc4c(c3)OCCO4)c3ccco3)CC2)cc1 (stereo not given)	?	i	7.94µM	?	i	?
Cc1ccc(-c2nc(CS(=O)CC(=O)NCc3ccccc3)c(C)o2)cc1 (stereo not given)	i	i	50.1µM	i	nt	i
CN(c1ccc(C(=O)N2CCOCC2)cc1[N+](=O)[O-])C1CCCCC1	50µM	i	?	i	i	i
CCCCN(CCCC)CCNC(=O)Cn1nc(CC)n2c(cc3sccc32)c1=O	i	i	i	i	nt	i
COc1ccc(-n2c(=O)c3sc4ccccc4c3n(CC(=O)Nc3ccccc3F)c2=O)cc1	i	i	i	i	nt	i
O=C(c1ccc2c(=O)n(Cc3ccccc3Cl)c(=S)[nH]c2c1)N1CCCC1	i	i	i	i	nt	i
CC1CN(C2CCN(S(=O)(=O)c3ccc4ccccc4c3)CC2)CC(C)O1 (stereo not given)	44.7µM	i	6.31µM	?	i	?
CCOC(=O)c1c(C)[nH]c(C)c1S(=O)(=O)N1CCC(C(=O)NCc2ccc(OC)cc2)CC1	i	i	i	89µM	nt	i
CC(=O)Nc1cccc(C(=O)NNC(=O)c2ccc(NS(=O)(=O)c3cccs3)cc2)c1	nt	i	nt	nt	nt	nt
CCCn1cc(S(=O)(=O)c2ccc(CC)cc2)c(=O)c2ccccc21	i	i	i	i	nt	i
O=C(Nc1ccccc1N1CCCC1)c1cc(S(=O)(=O)N2CCOCC2)ccc1Cl	i	i	50µM	i	i	i
Cc1cccc(C)c1N=Nc1c(C)cc(O)cc1C	18µM	i	35µM	20µM	i	?
N/C(=N\OC(=O)c1ccc(Br)o1)c1ccccn1	i	i	20µM	i	i	i
CCOC(=O)CNC(=O)N1CCN(S(=O)(=O)c2ccc3c(ccn3C)c2)CC1	i	i	i	i	nt	i
CC=Cc1cc(OC)c2c(c1)C(C)C(c1ccc(O)c(OC)c1)O2 (stereo not given)	nt	8.91µM	nt	?	nt	i
Cc1cc(OCCCn2c(CCNC(=O)C3CCCCC3)nc3ccccc32)ccc1Cl	i	i	i	i	nt	i
CCN(CC)S(=O)(=O)c1ccc(C(=O)Nc2nnc(-c3ccco3)o2)cc1	nt	i	i	i	nt	i
CC(C)C(=O)Nc1cc(S(=O)(=O)N2CCOCC2)ccc1N1CCCCC1	nt	?	nt	i	i	?
CCSc1nc(O)cc(=O)[nH]1	i	i	i[12.7 µM]	i	nt	i
COc1ccccc1OCC(=O)Nc1nc2c(s1)CC(C)CC2 (stereo not given)	i	i	i	i	nt	i
Brc1ccc(N/N=C(/N=Nc2nn[nH]n2)c2ccccc2)cc1	11µM	i	11µM	13µM	?	13µM
CCc1nc(N)c(C#N)c(-c2ccc(OC)c(OC)c2)c1C	i	i	i[12.7 µM]	i	nt	i
O=C(Nc1ccc2c(c1)CCCN2C(=O)c1cccs1)c1cccc(C(F)(F)F)c1	i	i	i[12.7 µM]	i	nt	i
COc1cc(/C=C/C=C2/CC/C(=C/C=C/c3ccc(O)c(OC)c3)C2=O)ccc1O	nt	?	nt	56µM	nt	?
SMILES	BAZ2B inh	GLS inhibitor	G9a inh	JMJD2A Tudor inh	L3MBTL1 block	HP1b chromo inh
O=C1CC(N2CCN(c3ccc(O)cc3)CC2)C(=O)N1c1ccc2c(c1)OCO2 (stereo not given)	i	i	16µM	?	i	?
CCc1cccc2c1NC(=O)[C@]21[C@@H]2C(=O)N(Cc3ccccc3)C(=O)[C@@H]2[C@@H]2CCCN21	i	i	44.7µM	i	i	i
COc1ccc(OC)c(NC(=O)Nc2cccc(OCc3cc(=O)n4cc(C)ccc4n3)c2)c1	i	?	i	i	nt	i
COc1cc(C)c(C)cc1S(=O)(=O)Nc1cccc(-c2ccc(N3CCOCC3)nn2)c1	i	i	?	i	nt	i
C=C(c1cccc2ccccc12)P(=O)(O)O	i	i	16µM	?	?	i
N[C@H](C(=O)O)C1C(C(=O)O)C1C(=O)O (stereo not given in full)	nt	nt	i	nt	nt	nt
COc1cc(CNc2ccc3c(c2)CCC3)cc(OC)c1O	40µM	i	?	4µM	i	32µM
